PfHsp90 set2 – reduces growth (ATP signal) of yeast expressing P. falciparum Hsp90; S. cerevisiae expressing PfHsp90, BacTiter-Glo ATP, 48 h; yeast lacking PDR1 and PDR3 efflux regulators; inhibition, % at 9.4 µM; hit rate 0.32% among 310,000; AID 504621;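 active = every replicate shows inhibition above about 80%, whatever the replicate mean, limit read from the data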;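 note: 0% = DMSO neutral controls and 100% = 20 µM radicicol positive controls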
TIM10 inh – TIM10 yeast growth inhibition | S. cerevisiae TIM10 strain growth, BacTiter-Glo luminescence, 24 h | inhibition, % at 10 µM | hit rate 1.4% among 330,000;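 active = inhibition of 40% or more at the single tested concentration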;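 note: wild-type TIM10 isogenic control strain grown at permissive 25 °C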
SKKanGAS inh – blocks kanamycin growth of S. pyogenes SKKanGAS strain; BacTiter-Glo, 6 h; inhibition, % at 7.5 µM; hit rate 1.3% among 300,000; AID 1662;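 active = mean replicate score, as percent of positive control median, at least 50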;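 note: strain carries kanamycin resistance gene driven by streptokinase promoter and grows in 40 µg/ml kanamycin; loss of luminescence reflects streptokinase promoter inhibition or plain growth inhibition; 0% = median of DMSO wells and 100% = positive control at its reference dose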
tim23-1 inh – tim23-1 yeast growth inhibition; S. cerevisiae tim23-1 growth, BacTiter-Glo luminescence, 24 h; inhibition, % at 20 µM; hit rate 1.3% among 330,000;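 active = growth inhibition of the mutant yeast at or above 50%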;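 note: temperature-sensitive mutant grown at 25 °C; plate controls were DMSO-treated mutant yeast for no effect and medium wells lacking yeast for full effect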
tim10-1 inh – inhibits growth of tim10-1 mutant yeast. hit rate 2.2% among 330,000. S. cerevisiae tim10-1 ts strain growth, BacTiter-Glo, 24 h. inhibition, % at 20 µM;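 active = inhibition of at least 40%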;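 note: mutant grown at 25 °C; 0% = DMSO wells with yeast and 100% = wells holding no yeast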
NALP1 yeast inh – NALP1 inhibition. S. cerevisiae NALP1/ASC/caspase-1 growth, X-gal OD620, 72 h. inhibition, % at 10 µM. hit rate 0.61% among 280,000. AID 2071; in the data active = inhibition mostly above about 24%, no sharp cut-off; inactive = mostly below about 32%
tim10-1 conf – tim10-1 yeast growth inhibition, confirmed | shares compounds with tim10-1 inh | S. cerevisiae tim10-1 ts strain growth, BacTiter-Glo, 24 h | inhibition, % at 20 µM | hit rate 56% among 7,400 | AID 463213;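 active = inhibition of yeast growth at or above a set limit in either of two repeat tests at 20 µM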;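 note: tim10-1 mutant grown at permissive 25 °C to find synthetic lethal compounds; 0% = DMSO yeast wells and 100% = medium wells without yeast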
* hit, by the source's call. A selection: hits, their analogues and other compounds. The true share with any hit is near 4.8%.

CCOC(=O)c1cnc2c(OC)cccc2c1Nc1ccc2c(c1)OCCO2 was read as PfHsp90 set2 -9, TIM10 inh 35, SKKanGAS inh 2, tim23-1 inh 42, tim10-1 inh 44*, NALP1 yeast inh 16 and tim10-1 conf 32*.
For CC(=O)Nc1ccc(NC(=O)CSc2nnc(-c3cccnc3)o2)cc1 the results were PfHsp90 set2 0, TIM10 inh 1, SKKanGAS inh -4, tim23-1 inh -22 and tim10-1 inh -22.
O=C(NC1CCCC1)C(c1ccc(F)cc1)N(Cc1ccc(F)cc1)C(=O)CCl (stereo not drawn) was read as PfHsp90 set2 9, TIM10 inh 36, SKKanGAS inh -7, tim23-1 inh 41, tim10-1 inh 57*, NALP1 yeast inh 24 and tim10-1 conf 33*.
CCOC(=O)C(=O)Nc1nccs1 was read as PfHsp90 set2 9, TIM10 inh 11, SKKanGAS inh 8, tim23-1 inh 6, tim10-1 inh 14 and NALP1 yeast inh 6.
Cc1ccc(N2C(=O)CC(Sc3cccs3)C2=O)cc1 (stereo not drawn) was read as PfHsp90 set2 9, TIM10 inh 18, SKKanGAS inh 4, tim23-1 inh 29, tim10-1 inh 45*, NALP1 yeast inh 2 and tim10-1 conf 49*.
Screening Nc1ccc(Br)c2c1C(=O)c1ccccc1C2=O returned TIM10 inh 30, SKKanGAS inh 6, tim23-1 inh 38, tim10-1 inh 39 and NALP1 yeast inh 0.
`CCOC(=O)C1=NN(C(=O)c2ccc(OC)cc2)C(O)(c2ccc(Cl)cc2)C1` (stereo not drawn) gave PfHsp90 set2 6, TIM10 inh 20, SKKanGAS inh 53*, tim23-1 inh 39, tim10-1 inh 28 and NALP1 yeast inh 37.
O=C(Nc1nc(-c2ccc(Cl)s2)cs1)c1cccs1 was read as PfHsp90 set2 33, TIM10 inh 36, SKKanGAS inh 26, tim23-1 inh 49, tim10-1 inh 42*, NALP1 yeast inh -3 and tim10-1 conf 11.
`Oc1ccc(Br)cc1/C=N/n1cnc2ccccc21` gave PfHsp90 set2 18, TIM10 inh 34, SKKanGAS inh 5, tim23-1 inh 33, tim10-1 inh 42*, NALP1 yeast inh 0 and tim10-1 conf 24.
For O=C(Nc1ccc(Nc2ccccc2)cc1)c1c(F)c(F)c(F)c(F)c1F the results were PfHsp90 set2 -26, TIM10 inh 11, SKKanGAS inh 20, tim23-1 inh 21, tim10-1 inh 13 and NALP1 yeast inh 27.
For CC1Nc2ncnc(N3CCc4ccccc4C3)c2N(Cc2ccc(Cl)cc2)C1=O (stereo not drawn) the results were PfHsp90 set2 17, TIM10 inh 24, SKKanGAS inh 11, tim23-1 inh 38 and tim10-1 inh 32.
For Cc1ccccc1CN1CCN(c2nc3ccccc3s2)CC1 the results were PfHsp90 set2 -1, TIM10 inh 5, SKKanGAS inh 19, tim23-1 inh 40, tim10-1 inh 41*, NALP1 yeast inh 0 and tim10-1 conf 24.
For COc1ccc(OCC(=O)OCC(=O)NC2CCCCC2C)cc1 (stereo not drawn) the results were PfHsp90 set2 -8, TIM10 inh 3, tim23-1 inh 16 and tim10-1 inh 15.
Screening COC(=O)Cc1coc2cc(OC)ccc12 returned PfHsp90 set2 -5, TIM10 inh -4, tim23-1 inh -4 and tim10-1 inh -10.
`COc1cc(/C=C/c2ccc3cccc(O)c3n2)c(Br)cc1O` gave PfHsp90 set2 -78, TIM10 inh 37, SKKanGAS inh 94*, tim23-1 inh 48, tim10-1 inh 47*, NALP1 yeast inh -17 and tim10-1 conf 46*.
Screening CCOC(=O)/C(=N/Nc1ccccc1)c1csc(Nc2ccccc2)n1 returned PfHsp90 set2 1, TIM10 inh 34, SKKanGAS inh 91*, tim23-1 inh 38, tim10-1 inh 48*, NALP1 yeast inh -2 and tim10-1 conf 19.
`Cc1ccc(C(C)C)c(OCc2ccc(C(=O)N/N=C/c3ccc(O)c(O)c3)cc2)c1` gave PfHsp90 set2 5, TIM10 inh 1, SKKanGAS inh 31, tim23-1 inh 10, tim10-1 inh 1 and NALP1 yeast inh 10.
For CC1=C(C(=O)Nc2ccccc2)C(c2cc(CN3CCOCC3)cs2)C2=C(CCCC2=O)N1 (stereo not drawn) the results were PfHsp90 set2 -6, TIM10 inh -2, SKKanGAS inh -10, tim23-1 inh -1, tim10-1 inh 7 and NALP1 yeast inh 24.
`Cc1ccc(C[n+]2ccccc2)cc1` gave PfHsp90 set2 20, TIM10 inh 0, SKKanGAS inh 0, tim23-1 inh -1 and tim10-1 inh -16.
CCOc1ccc(NC(=S)NC(=O)C2CCCC2)cc1 was read as PfHsp90 set2 34, TIM10 inh 1, SKKanGAS inh 20, tim23-1 inh 49, tim10-1 inh 33 and NALP1 yeast inh 12.
Screening CCc1nc(SCC(=O)O)c2c3c(sc2n1)COC(C)(C)C3 returned PfHsp90 set2 -2, TIM10 inh -9, SKKanGAS inh 2, tim23-1 inh 10, tim10-1 inh 11 and NALP1 yeast inh 15.
For CCCc1ccc2oc(C(=O)N3CCC(C(N)=O)(N4CCCCC4)CC3)c(C)c2c1 the results were PfHsp90 set2 2, TIM10 inh 22, SKKanGAS inh 7, tim23-1 inh 42, tim10-1 inh 42*, NALP1 yeast inh 10 and tim10-1 conf 27.
`Cn1ncc2c(Nc3ccc4ccccc4c3)ncnc21` gave PfHsp90 set2 -11, TIM10 inh 19, SKKanGAS inh 15, tim23-1 inh 49, tim10-1 inh 38 and NALP1 yeast inh -14.
Screening COC(=O)c1ccc(NS(=O)(=O)c2ccc(SC)cc2)cc1 returned PfHsp90 set2 29, TIM10 inh 13, SKKanGAS inh -3, tim23-1 inh 31, tim10-1 inh 40* and tim10-1 conf 21.
Screening O=C(NCc1ccc(F)cc1)C1CCC(CNc2c(N3CCCCC3)c(=O)c2=O)CC1 (stereo not drawn) returned PfHsp90 set2 1, TIM10 inh -22, SKKanGAS inh 2, tim23-1 inh -1 and tim10-1 inh -7.
COCCNC(=S)NC1CC2CCCC(C1)N2Cc1ccco1 (stereo not drawn) was read as PfHsp90 set2 0, TIM10 inh -9, SKKanGAS inh 4, tim23-1 inh -5, tim10-1 inh -20 and NALP1 yeast inh -21.
N#C/C(=C\c1ccc(O)c(Br)c1)C(=O)NCc1ccccc1 was read as PfHsp90 set2 -40, TIM10 inh 19, SKKanGAS inh 4, tim23-1 inh 28, tim10-1 inh 47*, NALP1 yeast inh -9 and tim10-1 conf 17.

Screens: PubChem, several laboratories
